Shown are actives, neighbours in structure and some others; about 8.3% of the full set was active somewhere.
HCV inhibitor – blocks hepatitis C virus. Huh7.5.1 HCVcc-Cre infection, luciferase reporter, 44 h. 340,000 tested, 3.4% active. Potency, µM (doses to about 41.8 µM), most hits filed as inhibitors
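Seed cells (1,000/well) for 4 h; treat with compound and infect with HCVcc-Cre, moi about 0.5. Incubate 44 h, then detect luciferase activity.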
MARV entry inh – inhibitors of Marburg virus binding or cell entry | Marburg virus pseudotyped entry inhibition, cell reporter | Potency, µM (doses to about 37.8 µM), usual class: inhibitors | 300,000 tested, 1.8% active | AID 540276; calls by dose curve; tested in HEK293 cells
LASV entry inh – Lassa virus entry inhibition; Lassa virus pseudotype entry inhibition, cell reporter; Potency, µM (top dose mostly 37.9 µM), hits mostly inhibitors; 300,000 tested, 1.2% active; AID 540256; calls by dose curve; tested in HEK293 cells; further: nearly all actives have a fitted effect of over 50% in size
HCMV antiviral – inhibitors of human cytomegalovirus. 410,000 tested, 4.5% active. HFF cells, HCMV-luciferase reporter, 72 h; stronger effect = lower value. activity change, negative = inhibition, % at 57.5 µM; in the data active means activity change below about -60%; inconclusive means no clear call, values can overlap the other calls; inactive means above about -39%
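Luciferase read-out from HCMV-luciferase-infected HFFs (MOI 1 PFU/cell) 72 h post infection at 37C; compounds added after 16 h cell attachment; activity normalized between buffer-only basal and Salinomycin (10uM) inhibitor controls.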
FMDV inh – blocks foot and mouth disease virus; FMDV antiviral cell-based qHTS; Potency, µM (doses to about 57.9 µM), hits mostly inhibitors; 410,000 tested, 1.2% active; calls by dose curve; tested in HEK293T cells; further: read-out not given here; nearly all actives have a fitted effect of over 45% in size
FBPA Giardia inh – inhibitors of Giardia lamblia fructose-1,6-bisphosphate aldolase; 290,000 tested, 0.71% active; Potency, µM (highest dose often 59.6 µM), actives largely listed as inhibitors; AID 2451; purified Giardia FBPA; further: nearly all actives have a fitted effect of over 55% in size
Target sequence (A8B2U2 whole entry, looked up): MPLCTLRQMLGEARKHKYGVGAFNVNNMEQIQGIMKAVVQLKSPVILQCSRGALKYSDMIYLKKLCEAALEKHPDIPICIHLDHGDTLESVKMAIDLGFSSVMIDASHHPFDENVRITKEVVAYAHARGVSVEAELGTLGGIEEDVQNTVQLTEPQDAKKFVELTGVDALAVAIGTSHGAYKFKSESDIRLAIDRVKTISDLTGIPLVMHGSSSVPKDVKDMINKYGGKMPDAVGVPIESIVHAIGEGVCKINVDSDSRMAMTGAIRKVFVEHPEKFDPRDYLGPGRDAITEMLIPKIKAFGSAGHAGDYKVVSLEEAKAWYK
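40 nM FBPA preincubated 10 min at RT with compound (up to 57.5 uM final), then substrate plus GAPDH/TPI/NAD/arsenate coupling and diaphorase/resazurin added. Fluorescence read after 20 min at RT, 525/598 nm.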
A number is an active result; . = inactive; ? = inconclusive; / = no result given; + = active, no number; ! = not active in a repeat; [ ] = another dose, or the depositor's remark. Unless noted, the call rests on the fitted dose curve; in most records, active means well fitted curve in the direction sought with a large enough effect; inconclusive means small, poorly fitted or top-dose-only effect, or another doubt; inactive means no such curve, though single readings can be large; an effect the other way counts as inactive or inconclusive.

SMILES	HCV inhibitor	MARV entry inh	LASV entry inh	HCMV antiviral	FMDV inh	FBPA Giardia inh
CCCCN(CCCC)C(=O)c1c[nH]c2ccc(S(=O)(=O)Nc3cccc(Cl)c3C)cc2c1=O	/	/	.	.	.	/
CC[n+]1ccc(/C=C/c2ccc(N(C)C)cc2)c2ccccc21	4.5µM	?	?	-99	18µM	.
COC(=O)c1sc2cc(C(F)(F)F)cnc2c1-c1cccnc1	0.562µM	?	.	.	.	.
CCc1ccc2nc(N(CCCN(C)C)C(=O)c3ccc(S(=O)(=O)N(C)C4CCCCC4)cc3)sc2c1	.	?	?	-86	.	/
CCOc1cccc(C2c3[nH]c4ccccc4c3CCN2C(=O)CCC2CCCC2)c1 (centres undefined)	/	/	?	.	.	/
C[C@@H](Oc1ccc(Oc2cnc3ccc(Cl)cc3n2)cc1)C(=O)O	/	?	/	/	/	.
COc1ccc(-c2cc3nc(CCl)[nH]c(=O)c3s2)cc1	?	?	?	.	14.1µM	.
Cc1cc(NC(=O)c2ccc(C)s2)n(-c2nc3ccccc3[nH]2)n1	?	.	.	-74	.	?
CCOC(=O)c1c(SCCN2CCCC2)n(-c2ccccc2)c(=S)n(-c2ccccc2)c1=O	?	?	?	.	20µM	/
Cc1cc(NC(=O)CCC(=O)N(Cc2ccccc2)C2(C(=O)NC3CCCCC3)CCCC2)no1	.	?	?	?	.	.
CCc1ccc(-c2cc(C(F)(F)F)n3nc(C(=O)Nc4cnn(Cc5ccc(C)cc5)c4)cc3n2)s1	11µM	9.2µM	?	/	.	.
Cc1ccc(OC(F)F)c(NC(=O)Nc2cccc(C(F)(F)F)c2)c1	10µM	?	?	-99	?	.
CCSc1nc(C2CC2)cc(-c2cccs2)c1C#N	7.94µM	.	.	.	.	.
O=C(NNC1OC(CO)C(O)C(O)C1O)c1cccnc1 (centres undefined)	.	.	.	-62	.	.
Cc1ccc(/C=C/C(=O)c2c(C)nc3ccccn23)cc1	.	?	.	-88.1	.	.
COc1ccc(Cl)cc1NC(=O)CSc1ccc2nnc(CCNS(=O)(=O)c3ccccc3)n2n1	/	/	.	.	.	/
CCCCN1C(=O)/C(=C/C=C/c2ccco2)C(=O)NC1=S	.	.	.	.	.	.
COc1ccc2oc(C(=O)OCC(=O)c3ccc4c(c3)OCCO4)c(C)c2c1	.	?	16µM	.	?	.
CC(=O)Nc1ccc(NC(=O)Cn2c(=O)n(-c3ccc(C)cc3)c(=O)c3oc4ccccc4c32)cc1	.	?	?	-64.9	.	.
CCc1ccc(NC(=O)CCC(=O)N2CCSc3ccccc32)cc1	.	/	/	.	?	.
COC(=O)C1=C(C)N(CC2CC2)C(=O)N[C@H]1CCc1ccccc1	/	?	/	/	/	.
C=CCN1CC[C@@]23c4c5ccc(O)c4O[C@H]2/C(=N\N=C2/CC[C@@]4(O)[C@H]6Cc7ccc(O)c8c7[C@@]4(CCN6CC=C)[C@@H]2O8)CC[C@]3(O)[C@@H]1C5	/	/	/	/	.	.
Cc1cc(N=Cc2c(O)n(-c3ccc4c(c3)OCO4)c(=O)c3ccccc23)ccn1	.	?	?	-92	.	.
C=CCNc1nc(N)c(C(=C(C#N)C#N)c2ccc(Br)cc2)s1	?	?	?	?	5.62µM	.
CCOC(=O)c1ccc(Oc2c(C)oc3cc(OS(C)(=O)=O)ccc3c2=O)cc1	?	?	.	-77	.	.
SMILES	HCV inhibitor	MARV entry inh	LASV entry inh	HCMV antiviral	FMDV inh	FBPA Giardia inh
CNS(=O)(=O)c1cn(CC(=O)N2CCN(c3ccc(C(C)=O)cc3)CC2)cc1S(=O)(=O)NC	/	/	.	.	.	/
COc1ccc(-c2c3c(=O)n(C)c(=O)n(C)c3cn2-c2ccccc2O)cc1	?	/	/	?	.	.
COc1ccc(-c2cc(C3CCN(c4ccc(C(C)=O)cc4[N+](=O)[O-])CC3)[nH]n2)cc1	11µM	?	?	-98	18µM	.
COc1cc(C(=O)Nc2ccc(N(C)C)cc2)cc(OC)c1OC	?	.	.	.	.	.
CNC(=S)N/N=C(\C)c1ccc(C(C)(C)C)cc1	?	?	.	.	.	.
CC(=O)c1cccc(NC(=O)NCCc2c[nH]c3ccccc23)c1	.	.	.	-82	.	.
COc1cccc([C@@H]2Oc3ccc(Br)cc3C[C@@H]2OC(=O)Nc2cc(OC)c(OC)c(OC)c2)c1	/	.	/	/	/	/
COc1cc2c(cc1NC(=O)Nc1ccccc1)oc1ccccc12	5µM	.	.	.	?	.
COc1cc(NC(=O)c2nccnc2N)cc(C(=O)Nc2cccc(C(F)(F)F)c2)c1	.	/	/	.	.	.
CCN1CCN(Cc2c(O)ccc3oc(C)c(C(=O)Nc4cccc(C(F)(F)F)c4)c23)CC1	/	?	?	.	.	/
COc1ccc(OCc2cc(C(=O)N(C)C(C)c3ccon3)no2)c(Cl)c1 (centres undefined)	.	.	.	-92.9	.	/
CCOc1ccc(NC(=O)c2nnn(-c3ccc(F)c(Cl)c3)c2C)cc1	/	.	.	.	.	/
CC(=O)c1ccc(NC(=O)C2CCC(CNS(=O)(=O)c3cccs3)CC2)cc1 (centres undefined)	/	.	.	.	.	/
COc1ccc(OC)c(C(=O)Cn2c3[n+](c4ccc(C(F)(F)F)cc42)CCCCC3)c1	.	.	.	.	.	.
O=C(N/N=C/c1ccc(Sc2nc3ccccc3[nH]2)o1)c1ccncc1	.	.	?	?	.	.
C=C(C)COc1ccc2c(CC)cc(=O)oc2c1C	11µM	?	.	.	.	.
COC(=O)c1cnc(N2CCN(c3ccc(OC)cc3)CC2)c2ccccc12	/	/	.	?	?	/
COC(=O)c1c(OCc2cccnc2)cc(=O)n2c1CCN(C(=O)c1cccc(N(C)C)c1)CC2	/	/	/	/	.	/
CCc1ccc(NC(=O)C[n+]2cc(-c3ccc(C)cc3)n3c2CCC3)cc1	?	/	/	.	?	.
Cc1cccc(-c2nc3ccccc3c(=O)n2NC(=O)c2cccnc2Cl)c1	.	.	.	-68.7	.	.
CC(C)(C)OC(=O)N(CCc1ccccc1)Cc1ccccc1OCc1ccc(NC(=O)C2CCCC2)cc1	.[8.37 µM]	/	/	.	.	/
CCOC(=O)NC1CCc2cc(OC)c(OC)c(OC)c2-c2ccc(SC)c(=O)cc21 (centres undefined)	.	?	?	-72.1	.	/
COC(=O)C1=C(C)N(Cc2ccccc2)C(=NCCc2cccnc2)N[C@H]1c1ccc(Br)cc1	2.8µM	/	/	/	?	.
CCN(C(=O)CCc1nc(-c2ccc(OC)cc2)no1)c1cc(OC)ccc1OC	11µM	.	?	.	?	.
Cc1ccccc1CNC(=O)CN1CCSc2ccccc21	/	/	.	.	.	/
SMILES	HCV inhibitor	MARV entry inh	LASV entry inh	HCMV antiviral	FMDV inh	FBPA Giardia inh
OC(CN1C2=NCCCN2c2ccccc21)c1ccc(Cl)cc1 (centres undefined)	?	/	/	-69	.	.
Oc1ccc(C[C@H]2CNC(=S)N2CC2CCCN2C[C@H](Cc2ccc(O)cc2)N2C[C@H](Cc3ccc(O)cc3)N(CC3CCCCC3)C2=S)cc1 (some centres undefined)	?	/	/	-93	?	/
COc1cc(OC)cc(-c2cc3ncccc3cn2)c1	11.2µM	/	/	.	.	/
Cc1cc(C)c2sc(N(CCN(C)C)C(=O)c3ccc4ccccc4c3)nc2c1	?	/	/	+	.	.
CC1CCCCN1c1nc(-c2ccc(C(C)(C)C)cc2)nc2ccccc12 (centres undefined)	/	/	?	?	.	/
NC(N)=NN=C(c1ccc(F)cc1)c1ccc(C(F)(F)F)cc1	?	?	10µM	-76.7	.	/
c1ccc(CN(Cc2ccccc2)c2c3c(nc4ncnn24)CCC3)cc1	.	/	/	-93.7	.	.
CC(C)c1cccc2nc3c(c(C(C)(C)C)c12)Cn1c-3cccc1=O	/	/	/	/	/	.
O=C(NCc1ccccc1)C1C(c2ccc3c(c2)OCO3)=Nc2ccccc2N1C(=O)c1ccccc1 (centres undefined)	/	/	/	.	.	/
CN(C)c1ccc(/C=N/Nc2nc3ccccc3o2)cc1	.	?	5.6µM	.	?	.
N#CCC(=O)Nc1ccc(C(=O)OCC(=O)N=c2sccn2Cc2ccccc2Cl)cc1	?	.	.	.	?	/

Bioassay records as filed in PubChem.
